Experimental data from PubChem BioAssay AID463173 (ICCB-Longwood Screening Facility, Harvard Medical School, 2010).
Out of some 52,000 compounds screened, about 4,300 (8.3%) were called active. The full list was thinned out, with actives kept by preference. Values without a mark were called inactive. No stated cut-off is given here; in the data, active means survival mostly below about 52% (no sharp cut-off); inactive means mostly above about 56%.

Tested on: DeltatarO mutant
Assay: S. aureus survival, RN4220 and DeltatarO strains – OD600, teichoic acid synthesis inhibitors, primary screen (AID 463173)
Conditions: S. aureus RN4220 wild type/DeltatarO growth, OD600, 18 h, active compounds read low, screened at 18.75 µg/mL (by protocol)

SMILES	survival
O=C(NC(=O)c1ccc(F)cc1)Nc1ccc(-c2cc(C(F)(F)F)nn2-c2ccccc2)cc1	61%
COC(=O)c1c(NC(=O)CS(=O)(=O)c2ccc(C)cc2)sc2c1CCCC2	-4% (active)
Cc1ccc(NC(=O)CCC(=O)N2Cc3ccccc3Oc3ncccc32)cc1	49%
Cc1nc2c3ccccc3nc(NNC(=O)CCC(=O)N3CCN(c4cccc(Cl)c4)CC3)n2n1	107%
O=C(O)c1cccc(N=C2NC(=O)C(CO)(CO)S2)c1	89%
O=C(NCCC1=CCCCC1)C1CC(O)CN1C(=O)Nc1ccccc1 (configuration not stated)	87%
COC(=O)Cn1c(=NC(=O)c2ccc3c(c2)OCCO3)sc2ccccc21	97%
CCCCOC(=O)c1ccc(NC(=O)c2cc(=O)c3ccccc3o2)cc1	57%
COc1ccc(CCNC(=O)CCCn2c(=O)c3ccccc3n(Cc3c(C)cc(C)cc3C)c2=O)cc1OC	89%
COc1cccc(OCc2nc3ccccc3n2Cc2ccccc2C)c1	75%
CCc1ccc(CNC(=O)CSc2cc(=O)n(CC)c3ccccc23)cc1	87%
Cc1cc(OCC(=O)Nc2cc(-c3nc4ncccc4o3)ccc2C)ccc1Cl	50%
O=C(Cn1c(=O)nc(-c2ccccc2)c2cc(Cl)ccc21)N1CCN(c2ccc(F)cc2)CC1	99%
COc1ccc([N+](=O)[O-])cc1NC(c1nnc(-c2ccccc2)o1)c1ccccc1F (configuration not stated)	83%
CN(CC(=O)Nc1cccc(F)c1)S(=O)(=O)c1ccc2c(c1)n(C)c(=O)c(=O)n2C	102%
CCn1c(=O)c2cc(C(=O)NCCc3cc(OC)ccc3OC)sc2c2ccccc21	34% (active)
CCOCCCn1c(=N)c(S(=O)(=O)c2ccccc2)cc2c(=O)n3cc(C)ccc3nc21	88%
Cc1cccc(NC(=O)CSc2nc(-c3ccco3)cc(C(F)(F)F)n2)c1C	69%
Cc1ccc(C(=O)Nc2nnc(S(=O)(=O)N(C)Cc3ccc(Cl)cc3)s2)cc1	99%
Cc1cc(C)c(NC(=O)CN(C)S(=O)(=O)c2ccc3c(c2)c(=O)n(C)c(=O)n3C)c(C)c1	81%
CCc1ccccc1NC(=O)Nc1ccc2snnc2c1	41% (active)
COc1ccc(CNC(=O)c2cc3c(s2)-c2ccccc2OC3)cc1	64%
CCCc1cc(=O)[nH]c(Nc2cc(Cl)cc(Cl)c2)n1	6% (active)
CC(C)(C)C(=O)CSc1nc2ccsc2c(=O)n1Cc1ccccc1Cl	77%
Cc1cccc(N2CCN(C(=O)CCc3c(C)nc4ncnn4c3C)CC2)c1C	79%
Cn1nc(-c2ccc(OCC(=O)Nc3ccccc3)cc2)c2ccccc2c1=O	47%

SMILES	survival
CCOC(=O)c1cccc(NC(=O)CCS(=O)(=O)c2ccc(Br)s2)c1	71%
O=C(CSc1nc(-c2ccc(F)cc2)[nH]c1-c1ccccc1)Nc1ccccc1	67%
CC1(NS(C)(=O)=O)CC=CC1	115%
CN1CCN(c2ccc(-c3nc(-c4ccccc4)no3)cc2[N+](=O)[O-])CC1	41% (active)
CCOc1ccc(Nc2c(S(=O)(=O)c3ccc(C)cc3)cnc3ccccc23)cc1	43% (active)
Cc1nc2c(-c3ccccc3)c(C)[nH]n2c(=O)c1Cc1ccc(Br)cc1	7% (active)
CCOc1cc(CNCCSc2nnnn2C)ccc1OCc1ccc(Cl)cc1Cl	-6% (active)
CCOC(=O)C(CC)Sc1ncnc2sc3c(c12)CCCC3 (configuration not stated)	-7% (active)
Cc1nc(N=C(N)N)nc2cc3c(cc12)OCO3	91%
COc1ccc(-c2onc(C)c2C)cc1S(=O)(=O)N1CCN(c2ccc(Cl)cc2)CC1	64%
CSc1ccc(CCNC(=O)c2cnn(-c3ccccc3)c2-n2cccc2)cc1	46% (active)
O=C(CN1C(=O)CCSc2ccccc21)Nc1ccc(C(F)(F)F)cc1	111%
CCc1ccc(NC(=O)c2ccc(F)c(S(=O)(=O)N(C)C3CCCCC3)c2)cc1	84%
N#Cc1c[nH]n2c(NC3CCCC3)c(-c3cccc(Br)c3)nc12	45%
COc1ccccc1-c1cc(C(=O)NCc2ccccc2)c2c(-c3ccc(C)cc3)[nH]nc2n1	80%
Cc1cccc(Cn2cccc2CNS(=O)(=O)c2ccccc2F)c1	-2% (active)
Cc1c(CN(C)C(=O)c2cc(-c3ccccc3)nc3ccc(Br)cc23)cnn1C	30% (active)
COc1ccc(-c2nc(CS(=O)(=O)CC(=O)NCCc3ccc(C)cc3)c(C)o2)cc1	85%
COc1cc(Cl)ccc1OC(=O)c1cn(-c2ccccc2OC)c(=O)c2ccccc12	58%
Cc1oc2ccc(O)c(CN3CCN(Cc4ccccc4)CC3)c2c1C(=O)Nc1ccccc1	68%
CSc1ccc(CCNC(=O)CCn2c(=O)c3cccn3c3cccnc32)cc1	90%
CC(C)C(=O)Nc1nc2c(s1)CC(C(C)(C)C)CC2 (configuration not stated)	92%
Cc1ccc(Cl)cc1N1CCN(C(=O)C2CCN(Cc3nc(-c4cccc(Cl)c4)oc3C)CC2)CC1	-8% (active)
Cc1nc2sccn2c(=O)c1S(=O)(=O)Nc1cc(C(F)(F)F)ccc1Cl	69% (active)
CC1Oc2ccccc2N(CC(=O)NCC2CCCO2)C1=O (configuration not stated)	83%
CCc1nn(Cc2cccc(F)c2)c(=O)c2cc3cc(C)ccc3n12	40% (active)

SMILES	survival
COc1ccc(OC)c2sc(N(Cc3cccnc3)C(=O)c3ccc(C(C)=O)cc3)nc12	120%
Cc1ccc(CNC(=O)c2c[nH]n3c(=O)c(Cc4ccc(Cl)cc4)c(C)nc23)cc1	-12% (active)
Cc1ccc(S(=O)(=O)c2cc3cc(C(=O)Nc4ccc(C)cc4C)ccc3oc2=O)cc1	89%
CC1CCN(S(=O)(=O)c2ccc3c(c2)N(CC(=O)NCCCN2CCCC(C)C2)C(=O)CS3)CC1 (configuration not stated)	75%
Cc1ccc(CNC(=O)c2cc3c(=O)n(Cc4ccco4)ccc3nc2C)cc1	87%
Cc1onc(-c2ccccc2Cl)c1C(=O)Oc1ccccc1F	76%
Cc1ccc(-c2c(C(=O)NCc3ccc(F)cc3)oc(=O)c3ccccc23)cc1	57%
CCN(Cc1ccccc1)C(=O)Cn1c(=O)n(Cc2ccccc2)c(=O)c2c1c1cc(OC)ccc1n2C	59%
O=C(CSc1nc(-c2cccs2)nc2cc(=O)[nH]n12)Nc1cccc(C(F)(F)F)c1	94%
Cc1nn(-c2ccc(N3CCCCC3)nn2)c(C)c1CCC(=O)NCc1ccc(Cl)cc1	79%
COc1ccc(CNC(=O)c2cc3c(=O)n(C)c4ccccc4c3n2C)cc1	89%
CC(=O)c1ccc(N2CCN(c3ncnc4onc(C)c34)CC2)cc1	55%
CCc1ccc(CNc2nc3nc(C)c(Cc4ccccc4)c(=O)n3[nH]2)cc1	80%
NC(=O)c1ccccc1NC(=O)Cn1nc(Cc2cccnc2)c2ccccc2c1=O	71%
Cc1ccc(Cl)cc1N1CCN(C(=O)c2ccc(NC(=O)c3nsc4ccccc34)cc2)CC1	6% (active)
CCOc1ccc(NC(=O)N2CCC(CN3CCCCCC3)CC2)cc1	115%
COc1ccc(NC(=O)CN2C(=O)CCn3nc(-c4cccn4C)cc32)cc1Cl	83%
O=c1c(S(=O)(=O)c2ccccc2)cn(Cc2ccccc2)c2cc(N3CCOCC3)c(F)cc12	85%
CCN(CCCNC(=O)CSc1cc(=O)n(CC)c2ccccc12)c1cccc(C)c1	38% (active)
Nc1nnc(CCC(CCc2nnc(N)s2)(CCc2nnc(N)s2)C(=O)c2ccccc2)s1	92%
Cc1nc2c3ccccc3nc(NNC(=O)CCC(=O)N3CCN(c4ccccc4F)CC3)n2n1	79%
O=C(CSc1cn(CCNC(=O)c2c(F)cccc2F)c2ccccc12)Nc1ccc(F)cc1	128%
CCCc1nnc(NC(=O)c2cc(=O)c3ccccc3o2)s1	63%
COc1ccc(-c2noc(-c3ccc(N4CCN(C)CC4)c([N+](=O)[O-])c3)n2)cc1	42% (active)
CCN1CCc2nc3sc(C(=O)Nc4cccc(Cl)c4C)c(N)c3cc2C1	125%
CCOc1ccc(NC(=O)Cn2c(=O)n(-c3ccccc3)c(=O)c3ccc(C(=O)NCc4ccc5c(c4)OCO5)cc32)cc1	107%

SMILES	survival
O=C(CSc1nc(-c2ccc(F)cc2)cc(C(F)(F)F)n1)NCc1ccccc1	62%
COCCn1c(=N)c(C(=O)NCc2ccco2)cc2c(=O)n3cc(C)ccc3nc21	69%
CN(C)S(=O)(=O)c1ccc(C(=O)Nc2c(C(=O)Nc3ccc(F)cc3)oc3ccccc23)cc1	73%
CC(=O)c1ccc(N2CCN(S(=O)(=O)c3c(C)nc4sc(C)cn4c3=O)CC2)cc1	75%
COc1ccccc1OCCCCn1c(-c2ccc(Cl)cc2)nc2ccccc2c1=O	59%
COc1ccc(-c2nc(Cn3c(SCc4ccccc4F)nc4cccnc43)c(C)o2)cc1	69%
COc1cc(OC)cc(C(=O)N2CCN(C(=O)COc3ccc(C)cc3)CC2)c1	57%
CCCNC(=O)CSc1nc2nc(C)c(Cc3ccccc3Cl)c(C)n2n1	60%
O=C1CNC(=O)N1Cc1ccc(F)cc1	108%
CNC(=O)CN1C(=O)COc2ccc(S(=O)(=O)N3CCCCCC3)cc21	91%
O=C(NCCn1cc(SCc2ccc(C(F)(F)F)cc2)c2ccccc21)c1ccccc1F	36% (active)
COCCNC(=S)N1CCC(NC(=O)Nc2ccc(F)cc2)CC1	91%
COc1ccc(NC(=O)CSc2nc3ccccc3nc2N2CCCCC2)cc1	18% (active)
CCCCNC(=O)CCn1c(=O)c2cccn2c2cccnc21	103%
CCc1c(C)sc2c1CCN(C(=O)Nc1cc(C)cc(C)c1)C2c1ccccc1 (configuration not stated)	55%
Cc1ccc(NC(=O)CSc2ccc(-c3cccs3)nn2)cc1Cl	111%
CC(C)(C)c1nnc(NC(=O)CS(=O)(=O)Cc2ccccc2)s1	95%
Cc1cc(Nc2cccc(C(F)(F)F)c2)nc2ccc(NC(=O)c3ccc(N(C)C)cc3)cc12	55%
COc1cccc(NC(=O)Cc2csc(COc3cccc(C)c3)n2)c1	72%
CCOC(=O)c1cc2c(=O)n3ccccc3nc2n(Cc2ccco2)c1=NC(=O)c1ccccc1Br	71%
COC(=O)c1cnn(-c2ccc(C(=O)Nc3ccc(C(C)=O)cc3)cc2)c1N	63%
CCc1nn2c(-c3ccco3)ccnc2c1-c1ccccc1	84%
COc1ccccc1NC(=O)NC1(C(=O)N2CCCCC2)CCCCC1	85%
Cc1ccc(NC(=O)Cn2c(=O)n(-c3ccc(CC(=O)NCC4CCCO4)cc3)c(=O)c3ccccc32)cc1 (configuration not stated)	95%
